Most compounds without a hit are left out; they make up all but 18% or so of the library.
Six1-Eya2 inh: Six1/Eya2 interaction inhibition | AlphaScreen GST-Six1/His-Eya2 binding, biochemical; active compounds read low | AID 651725 | activity change, % (concentration not given with the values) | 0.56% of 360,000 active; in the data active means activity change below about -65%; inconclusive means mostly about -30% to -63%
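Six1/Eya2 binding was read as AlphaScreen signal after compounds were pinned into GST-Six1 plus His-tagged Eya2 (5X stock 250/500 nM) in pH 8.0 Tris/NaCl/TCEP buffer, beads added, then incubated 1 h, 37 C, dark.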
CtBP-E1A blk: blocks the CtBP interaction with E1A | AlphaScreen GST-E1A/His-CtBP binding, 1536-well; active compounds read low | activity change, % (concentration not given with the values) | 0.49% of 340,000 active; in the data active means activity change below about -65%; inconclusive means mostly about -30% to -63%
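GST-E1A and His-tagged CtBP (125 nM each as 5X stock) were preincubated with pin-transferred compound for 2 h at 37 °C in the dark, then glutathione donor and nickel acceptor beads were added for 1 h before AlphaScreen reading.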
IL-1B inflam inh: inflammasome signaling inhibition, IL-1 beta readout; THP-1 LPS/ATP IL-1B secretion, AlphaLISA, 16 h; active compounds read low; activity change, % at 57.5 µM; 4.7% of 360,000 active; AID 743279; in the data active means activity change below about -50%; inconclusive means mostly about -30% to -49%
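Secreted IL-1B measured by AlphaLISA bead assay after 16 h compound exposure of THP-1 cells; compounds (final up to 57.5 uM) added 1 h before LPS (250 ng/mL) and ATP (1.25 mM) stimulation; lower signal means less secretion.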
TDP1 cell noCPT: qHTS for Inhibitors of human tyrosyl-DNA phosphodiesterase 1 (TDP1): qHTS in cells in absence of CPT | 15% of 420,000 active | AID 686978, 2013 | DT40 Tdp1-/- hTDP1 cells, no CPT, ATP luminescence, 48 h | Potency, µM (doses to about 46.2 µM), actives largely listed as inhibitors; further: nearly all actives have a fitted effect of over 55% in size
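Stably hTDP1-transfected Tdp1-null chicken DT40 cells were treated with library compounds minus camptothecin and grown for at least 48 hr at 37 °C, after which cellular ATP was quantified by luminescence.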
TDP1 block: blocks human tyrosyl-DNA phosphodiesterase 1; recombinant TDP1, AlphaScreen DNA substrate cleavage; Potency, µM (top dose mostly 130 µM), usual class: inhibitors; 0.28% of 350,000 active; further: nearly all actives have a fitted effect of over 40% in size
Target sequence (Q9NUW8 whole entry, looked up): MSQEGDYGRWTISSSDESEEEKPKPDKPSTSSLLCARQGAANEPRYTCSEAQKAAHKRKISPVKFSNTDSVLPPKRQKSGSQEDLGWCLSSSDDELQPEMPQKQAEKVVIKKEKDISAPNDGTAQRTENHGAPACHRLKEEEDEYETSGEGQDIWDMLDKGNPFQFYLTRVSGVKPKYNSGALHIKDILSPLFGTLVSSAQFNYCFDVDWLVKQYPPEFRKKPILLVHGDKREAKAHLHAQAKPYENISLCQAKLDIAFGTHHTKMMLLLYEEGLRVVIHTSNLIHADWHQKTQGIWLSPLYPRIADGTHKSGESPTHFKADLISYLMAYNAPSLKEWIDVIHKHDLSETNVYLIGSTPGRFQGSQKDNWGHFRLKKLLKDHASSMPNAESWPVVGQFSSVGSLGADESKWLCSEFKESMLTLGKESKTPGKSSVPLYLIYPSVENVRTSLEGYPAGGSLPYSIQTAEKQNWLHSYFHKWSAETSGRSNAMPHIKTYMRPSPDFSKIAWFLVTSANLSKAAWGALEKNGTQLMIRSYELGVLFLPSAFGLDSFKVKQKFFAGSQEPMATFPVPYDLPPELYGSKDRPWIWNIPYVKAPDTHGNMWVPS
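AlphaScreen read-out: signal falls as enzyme removes the 3' tyrosine-FITC from a 5'-biotinylated DNA oligo (15 nM, 5 min, RT). Enzyme was E. coli-made recombinant Tdp1 at 1 nM, exposed to compound for 15 min beforehand; beads 10 ug/ml, 10 min.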
TDP1 cell CPT: growth inhibition of DT40 Tdp1-/-;hTDP1 cells with camptothecin (screen for TDP1 inhibitors). Potency, µM (top dose mostly 46.2 µM), hits mostly inhibitors. chicken DT40 Tdp1-/-;hTDP1 cells + 20 nM CPT, ATP luminescence, 48 h. 12% of 420,000 active; further: nearly all actives have a fitted effect of over 55% in size
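Chicken DT40 Tdp1-/- cells complemented with human TDP1, 400 cells/well, exposed to compounds plus 20 nM camptothecin for at least 48 h at 37 C; viability read as ATP content by CellTiter-Glo luminescence.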
Numbers stand for hits; 0 = inactive; ? = inconclusive; - = no result given. Unless noted, the call rests on the fitted dose curve; in most records, active means well fitted curve in the direction sought with a large enough effect; inconclusive means small, poorly fitted or top-dose-only effect, or another doubt; inactive means no such curve, though single readings can be large; an effect the other way counts as inactive or inconclusive.

SMILES	Six1-Eya2 inh	CtBP-E1A blk	IL-1B inflam inh	TDP1 cell noCPT	TDP1 block	TDP1 cell CPT
Cc1cc2ccccc2n1CCNC(=O)C(C)(C)C	0	0	0	0	0	0
COC(=O)C1=CN(c2cccc(C)c2)C=C(C(=O)OC)C1c1cc(OC)c(O)c([N+](=O)[O-])c1	0	0	0	?	0	?
CC(C)Cn1c(N)c(C(=O)COC(=O)c2cc(F)cc(F)c2)c(=O)n(C)c1=O	0	-	0	?	0	0
Cc1c(Cl)ccc(S(=O)(=O)N2CCN(C)CC2)c1Cl	0	0	0	0	-	0
O=C(Nc1ccc(Cl)cc1C(=O)NCc1cccnc1)c1ccc(Cl)cc1Cl	0	0	0	18µM	0	?
Fc1cccc(-c2cc3nc(-c4ccccc4)cc(N4CCC5(CC4)OCCO5)n3n2)c1	0	0	0	23.1µM	-	?
CN(Cc1ccccc1)Cc1c(O)ccc2ccccc12	0	0	0	0	-	?
CCOC(=O)c1ccc(NC(=O)c2ccc(=O)n(Cc3cccc(C)c3)c2)cc1	-	-	-	16µM	0	21µM
CN1CCN(C(c2ccccc2)c2nnnn2C(C)(C)C)CC1 (configuration not stated)	0	0	0	0	-	0
CC(C)Cn1c(N)c(C(=O)COC(=O)c2cc(C(F)(F)F)nc3ccccc23)c(=O)n(C)c1=O	0	0	0	18.4µM	0	8.2µM
CCOC(=O)c1cc(-c2ccccc2)sc1NC(=O)C(C)N1C(=O)NC(C)(c2ccc(Cl)cc2)C1=O (configuration not stated)	0	0	-53	0	0	0
CCc1nn(Cc2ccc(Cl)cc2)c(=O)c2cc3cc(C)ccc3n12	-	-	-	0	0	0
COc1cc(CNC(C)C)ccc1OCC(=O)Nc1cccc2ccccc12	0	0	0	18µM	0	26µM
COc1cc(C(C[N+](=O)[O-])c2c(C)[nH]c3ccccc23)ccc1O (configuration not stated)	0	0	0	0	0	0
COc1cc(/C=N/Nc2ccc(C(=O)O)cc2)ccc1O	0	0	0	0	?	0
CC(=O)c1cccc(NC(=O)c2ccc(N(C)S(=O)(=O)c3ccc(C)cc3)cc2)c1	0	0	0	?	0	?
COc1cc(/C=C2/SC(=O)NC2=O)ccc1OC(=O)c1ccco1	0	0	0	16.4µM	0	16.4µM
COC(=O)c1ccc(/C=C/c2c(-c3ccc(OC)cc3)oc3ccccc23)cc1	0	0	0	18µM	-	18µM
Cc1cc(C)nc(/N=C(/NC(=O)c2ccccc2)Nc2ccccc2)n1	0	0	0	0	0	0
O=C(Nc1ccccc1N1CCN(C(=O)c2ccccc2)CC1)c1ccc(Cl)cc1	0	0	?	23µM	0	?
NC(=O)C1CCN(C(=O)CCSc2ccccc2)CC1	0	0	0	0	0	0
COc1ccc(-c2ccc3nnc(SCC(=O)NCC4CCCO4)n3n2)cc1 (configuration not stated)	0	0	0	0	-	0
CC1=C(C(=O)Nc2ccc(C)cc2)C(c2ccco2)NC(=O)N1 (configuration not stated)	0	0	0	0	0	0
CCOC(=O)c1ccc(NC(=O)c2cccc(S(=O)(=O)N3CCN(C(C)=O)CC3)c2)cc1	0	0	0	13µM	-	?
CCOC1(/N=C(\C)NS(=O)(=O)c2ccc(Cl)cc2)C(C)=CC(=O)C=C1C	0	0	0	?	0	?
SMILES	Six1-Eya2 inh	CtBP-E1A blk	IL-1B inflam inh	TDP1 cell noCPT	TDP1 block	TDP1 cell CPT
Cc1nn(CCC(=O)NNC(=S)Nc2ccc(F)cc2)c(C)c1Br	0	0	0	?	0	?
CN(C)C(=O)c1ccc(-c2ccc3ncnc(Nc4ccccc4)c3c2)cc1	-	-	-	1.46µM	-	?
COc1ccccc1NC(=O)c1ccc(NC(=O)c2cc3c(s2)CCC3)cc1	0	0	0	16µM	0	?
O=[N+]([O-])c1ccc(O)c(Nc2ncnc3ccccc23)c1	0	-	0	0	0	0
O=C(/C=C/c1ccc[nH]1)c1ccc(F)cc1	0	0	0	0	0	0
O=C(Cc1ccc(Cl)cc1)Nc1ccccc1N1CCN(C(=O)c2ccccc2)CC1	0	0	?	21µM	0	?
CCOC(=O)c1ccc(OS(=O)(=O)c2ccccc2)c(OC)c1	0	0	0	?	0	21µM
O=C(CSc1nnc(-c2ccccn2)n1Cc1ccco1)c1ccc(Cl)cc1	0	0	0	29.1µM	0	16.4µM
COc1cc2oc3ccc(C#Cc4ccccn4)cc3c(=O)c2cc1OC	0	0	0	23µM	-	?
COc1ccc(C2CC(=O)c3c(O)cc(O)cc3O2)c(CC=C(C)C)c1OC (configuration not stated)	0	0	0	?	-	23µM
CC(=O)/C(C#N)=C1\NC(=O)C(Cc2ccc(F)cc2)S1 (configuration not stated)	0	0	0	1.3µM	-	?
CC1Cc2ccccc2N1C(=O)CO/N=C/c1ccccc1OC(F)F (configuration not stated)	0	0	0	21µM	0	?
COc1ccc(/C(C)=N/NC(=O)CNC(=O)c2ccncc2)c(OC)c1	0	0	0	0	0	0
CCc1noc(-c2ccc(N3CCC(C)CC3)c([N+](=O)[O-])c2)n1	-	-	-	?	0	18µM
COc1ccc(C=C(C(=O)c2ccccc2)C(=O)c2ccccc2)cc1	0	0	-82	?	-	?
CCC(C(=O)OC)n1cnc2c(nnn2-c2ccc(C)cc2)c1=O (configuration not stated)	0	0	0	?	-	0
COc1ccc(C(=O)NCCCNc2nc3cc(C)cc(C)c3cc2C#N)cc1	0	0	0	20.6µM	-	?
Clc1ccc(NCc2nc3ccccc3n2CCOc2ccccc2)cc1	-	-	-	21µM	0	13µM

Assay outcomes (PubChem)
